Growth inhibition data for six molecules are collected here from PubChem BioAssay (NCI).

About 79,000 compounds went through this panel and 15% of them were active in at least one assay; those are over-represented in the sample as a whole. Values without a mark were called inactive. The source made the active and inactive calls. Rule as the data show it: active = growth inhibition above about 70%; inactive = the rest.

A short description of experiment [1]: NCI Yeast Anticancer Drug Screen. Data for the rad50 strain (AID 155).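 Also: 0% = growth of vehicle-only cultures of the same strain.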 To be noted: S. cerevisiae rad50 strain growth inhibition, stronger effect = higher value. The method, boiled down:
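Compounds were tested on a yeast strain with an engineered DNA damage repair alteration; the reported value is growth inhibition normalised to vehicle treatment.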

A short description of experiment [2]: NCI Yeast Anticancer Drug Screen. Data for the mec2-1 strain (AID 157). As to conditions: S. cerevisiae mec2-1 strain, stronger effect = higher value. The method, boiled down: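 Strain: mec2-1 (DNA repair/cell cycle alteration). Compound exposure, then growth measured; inhibition expressed relative to vehicle.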
Experiment [3] can be described thus: NCI Yeast Anticancer Drug Screen. Data for the sgs1 mgt1 strain (AID 161).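 Also: 0% = growth of cultures given vehicle only.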 To be noted: S. cerevisiae sgs1 mgt1 strain, stronger effect = higher value. The method, boiled down: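 Read-out: growth inhibition vs vehicle controls. Cells: mutant yeast strain deficient in DNA damage repair.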
The nature of experiment [4]: NCI Yeast Anticancer Drug Screen. Data for the cln2 rad14 strain (AID 165).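 Also: 0% = growth equal to vehicle treated cultures.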 To be noted: S. cerevisiae cln2 rad14 strain, stronger effect = higher value. The method, boiled down: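 Compounds are applied to the cln2 rad14 yeast strain, and growth is then compared with that of vehicle-treated cultures to give inhibition.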
A short description of experiment [5]: NCI Yeast Anticancer Drug Screen. Data for the bub3 strain (AID 167). To be noted: S. cerevisiae bub3 mutant strain, stronger effect = higher value. The method, boiled down:
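Growth of a checkpoint-deficient yeast mutant is measured after compound exposure. Values represent inhibition relative to vehicle.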

Experiment [6] is described as follows: NCI Yeast Anticancer Drug Screen. Data for the mlh1 rad18 strain (AID 175). To be noted: S. cerevisiae mlh1 rad18 strain growth inhibition, stronger effect = higher value. The method, boiled down: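 Read-out is yeast growth inhibition, calculated against vehicle-only controls. The compound was applied to a strain engineered with DNA damage repair alterations.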
[7] abbreviates: at 5.0 µM (retest, dose inferred, filed as 0.5).
Setting [8] is: at 50.0 µM (retest, dose inferred, filed as 5.0).

Consider `C=CCN1/C(=C\C=C\c2ccc3cc(C)ccc3[n+]2CC=C)C=Cc2cc(C)ccc21`, for which the growth inhibition in experiment [1] (setting [7]) was 58%; in experiment [1] (setting [8]), 97% (active); in experiment [1] (at 50.0 µM), 90.5% (active); in experiment [2] (setting [7]), 63%; in experiment [2] (setting [8]) it was 99% (active); in experiment [2] (at 50.0 µM), 91.1% (active). Besides, the growth inhibition in experiment [3] (setting [7]) is 90% (active); in experiment [3] (setting [8]), 98% (active); in experiment [3] (at 50.0 µM) it was 92.6% (active); in experiment [4] (setting [7]), 78% (active); in experiment [4] (setting [8]) it was 98% (active); in experiment [4] (at 50.0 µM) it was 91.9% (active). For the same molecule, the growth inhibition was 83% (active) in experiment [5] (setting [7]); 98% (active) in experiment [5] (setting [8]); 91% (active) in experiment [5] (at 50.0 µM); 79% (active) in experiment [6] (setting [7]); 98% (active) in experiment [6] (setting [8]); 89.2% (active) in experiment [6] (at 50.0 µM).
As for `O=c1c2ccccc2sc2c([N+](=O)[O-])ccc(NCCNCCO)c12`, the growth inhibition was 57% in experiment [1] (setting [7]); 98% (active) in experiment [1] (setting [8]); 87.2% (active) in experiment [1] (at 50.0 µM); 35% in experiment [2] (setting [7]); 99% (active) in experiment [2] (setting [8]); 92.1% (active) in experiment [2] (at 50.0 µM). The growth inhibition is 18% in experiment [3] (setting [7]); 98% (active) in experiment [3] (setting [8]); 86.7% (active) in experiment [3] (at 50.0 µM); 25% in experiment [4] (setting [7]); 98% (active) in experiment [4] (setting [8]); 87.2% (active) in experiment [4] (at 50.0 µM). The growth inhibition was 21% in experiment [5] (setting [7]); 99% (active) in experiment [5] (setting [8]); 88.5% (active) in experiment [5] (at 50.0 µM); 35% in experiment [6] (setting [7]); 98% (active) in experiment [6] (setting [8]); 83.3% (active) in experiment [6] (at 50.0 µM).
For the molecule `CC(N)C1C(C)CC2C3CC=C4CC(O)CCC4(C)C3CCC21C` (stereo not drawn), the growth inhibition in experiment [1] (setting [7]) was 50%; in experiment [1] (setting [8]), 85% (active); in experiment [1] (at 50.0 µM) it was 4.45%; in experiment [2] (setting [7]), 35%; in experiment [2] (setting [8]) it was 74% (active); in experiment [2] (at 50.0 µM), 25.1%. Besides, the growth inhibition is 83% (active) in experiment [3] (setting [7]); -19% in experiment [3] (setting [8]); 74% (active) in experiment [3] (at 50.0 µM); 49% in experiment [4] (setting [7]); 86% (active) in experiment [4] (setting [8]); 8.3% in experiment [4] (at 50.0 µM). Also, the growth inhibition in experiment [5] (setting [7]) was 52%; in experiment [5] (setting [8]), 85% (active); in experiment [5] (at 50.0 µM), 84.1% (active); in experiment [6] (setting [7]), 57%; in experiment [6] (setting [8]), 86% (active); in experiment [6] (at 50.0 µM), 53.2%.
For `CC1(CCC(=O)O)c2ccc3ccccc3c2Oc2c1ccc1ccccc21`, the growth inhibition was 79% (active) in experiment [1] (setting [7]); 94% (active) in experiment [1] (setting [8]); 93.8% (active) in experiment [1] (at 50.0 µM); 92% (active) in experiment [2] (setting [7]); 94% (active) in experiment [2] (setting [8]); 96.2% (active) in experiment [2] (at 50.0 µM). Besides, the growth inhibition is 81% (active) in experiment [3] (setting [7]); 94% (active) in experiment [3] (setting [8]); 96% (active) in experiment [3] (at 50.0 µM); 77% (active) in experiment [4] (setting [7]); 95% (active) in experiment [4] (setting [8]); 94.9% (active) in experiment [4] (at 50.0 µM). Moreover, the growth inhibition is 51% in experiment [5] (setting [7]); 92% (active) in experiment [5] (setting [8]); 95.9% (active) in experiment [5] (at 50.0 µM); 84% (active) in experiment [6] (setting [7]); 92% (active) in experiment [6] (setting [8]); 94.8% (active) in experiment [6] (at 50.0 µM).
As to `O=C1C(Cl)=C(N2C(=O)CCCC2=O)C(=O)c2ccccc21`, the growth inhibition in experiment [1] (setting [7]) is 100% (active); in experiment [1] (setting [8]), 99% (active); in experiment [1] (at 50.0 µM), 89.2% (active); in experiment [2] (setting [7]) it was 100% (active); in experiment [2] (setting [8]) it was 99% (active); in experiment [2] (at 50.0 µM), 90.2% (active). For the same molecule, the growth inhibition was 100% (active) in experiment [3] (setting [7]); 99% (active) in experiment [3] (setting [8]); 91.5% (active) in experiment [3] (at 50.0 µM); 99% (active) in experiment [4] (setting [7]); 99% (active) in experiment [4] (setting [8]); 89.8% (active) in experiment [4] (at 50.0 µM). Besides, the growth inhibition was 100% (active) in experiment [5] (setting [7]); 99% (active) in experiment [5] (setting [8]); 89.1% (active) in experiment [5] (at 50.0 µM); 99% (active) in experiment [6] (setting [7]); 99% (active) in experiment [6] (setting [8]); 88.3% (active) in experiment [6] (at 50.0 µM).
Turning to `Cn1cnc([N+](=O)[O-])c1Sc1nnnn1-c1ccccc1`, the growth inhibition in experiment [1] (setting [7]) was 53%; in experiment [1] (setting [8]) it was 86% (active); in experiment [1] (at 50.0 µM), 82% (active); in experiment [2] (setting [7]) it was 29%; in experiment [2] (setting [8]), 70% (active); in experiment [2] (at 50.0 µM) it was 75.8% (active). For the same molecule, the growth inhibition is 47% in experiment [3] (setting [7]); 71% (active) in experiment [3] (setting [8]); 68.7% in experiment [3] (at 50.0 µM); 32% in experiment [4] (setting [7]); 51% in experiment [4] (setting [8]); 36.1% in experiment [4] (at 50.0 µM). Moreover, the growth inhibition in experiment [5] (setting [7]) was 42%; in experiment [5] (setting [8]), 75% (active); in experiment [5] (at 50.0 µM), 80.8% (active); in experiment [6] (setting [7]), 60%; in experiment [6] (setting [8]), 91% (active); in experiment [6] (at 50.0 µM), 80.5% (active).
